# Assay results reported in PubChem BioAssay (Tox21).
# Results filed as inconclusive are left out. Where a call stands in place of a potency, no number is given. Active and inactive are the calls of the source. Calls come from the whole dose curve. Residues, ends and D or L forms follow the SMILES beside them.
# Target: Acetylcholinesterase (Homo sapiens) (UniProt P22303)
# Test: Acetylcholinesterase (AChE) small molecule antagonists: colormetric cell-based qHTS assay (AID 1347395); note: nearly all actives have a fitted effect of over 30% in size
# Details: SH-SY5Y cells AChE activity, colorimetric (Ellman); series mostly up to 115 µM
# Summary of the method: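 Colorimetric readout: DTNB quantifies thiocholine from acetylthiocholine hydrolysed by endogenous AChE of SH-SY5Y cells (2,000/well, plated overnight). Compound pretreatment 30 min, substrate incubation 90 min, both 37 C.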
# Sequence of Acetylcholinesterase (Homo sapiens) (P22303 whole entry, looked up): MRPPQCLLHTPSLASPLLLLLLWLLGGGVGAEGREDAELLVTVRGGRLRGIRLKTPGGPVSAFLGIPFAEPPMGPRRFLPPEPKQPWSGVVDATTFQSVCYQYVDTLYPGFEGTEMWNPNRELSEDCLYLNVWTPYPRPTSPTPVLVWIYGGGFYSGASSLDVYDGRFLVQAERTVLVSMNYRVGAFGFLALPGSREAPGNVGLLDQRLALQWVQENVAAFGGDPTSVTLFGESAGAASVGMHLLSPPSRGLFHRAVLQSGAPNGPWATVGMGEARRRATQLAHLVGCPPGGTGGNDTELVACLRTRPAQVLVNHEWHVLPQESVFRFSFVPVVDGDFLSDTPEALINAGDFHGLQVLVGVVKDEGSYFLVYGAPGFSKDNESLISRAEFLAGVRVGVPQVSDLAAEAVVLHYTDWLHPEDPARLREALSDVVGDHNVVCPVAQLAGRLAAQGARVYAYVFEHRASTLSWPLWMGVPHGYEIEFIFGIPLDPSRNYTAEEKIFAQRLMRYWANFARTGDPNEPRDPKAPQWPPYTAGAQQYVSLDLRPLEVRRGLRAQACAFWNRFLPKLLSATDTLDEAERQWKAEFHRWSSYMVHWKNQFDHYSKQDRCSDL
Compound,Potency,"activity, negative = inhibition"
CCOC(=O)C(C)Oc1ccc(Oc2nc3ccc(Cl)cc3o2)cc1 (centres undefined),inactive,–
O=C(C(Cl)Cl)N1CCOC12CCCCC2,inactive,–
CC(=O)N[C@@H](CO)C(=O)N[C@@H](CC(=O)O)C(=O)N[C@@H](CCCCN)C(=O)N1CCC[C@H]1C(=O)O (Ac-SDKP-OH),inactive,–
CC(C)SCc1ccco1,inactive,–
CCCCCCCCCCCCOC(C)=O,inactive,–
OCCC(O)CO (centres undefined),inactive,–
CCO[Si](C)(OCC)OCC,inactive,–
CC(=O)CCc1ccc(O)cc1,inactive,–
COc1nc(C)nc(Cl)c1NC1=NCCN1,inactive,–
N#CCCOCCC#N,inactive,–
CN(C)C(=O)Nc1ccc(Oc2ccc(Cl)cc2)cc1,inactive,–
CC(C)=CCCC(C)C=O (centres undefined),inactive,–
CCN(CC)CC(=O)OCC(=O)[C@@]1(O)CC[C@H]2[C@@H]3CCC4=CC(=O)CC[C@]4(C)[C@H]3[C@@H](O)C[C@@]21C,inactive,–
CCCCCCCCCCCCCCN(C)C,–,0.601% [at 23.6 µM] (inactive)
CC(C)(CCl)c1ccccc1,inactive,–
CC(=O)CC(=O)Nc1ccc2[nH]c(=O)[nH]c2c1,inactive,–

# Target: Acetylcholinesterase (Homo sapiens) (UniProt P22303)
# Test: Acetylcholinesterase (AChE) small molecule antagonists: enzyme-based qHTS assay (AID 1347397); note: nearly all actives have a fitted effect of over 55% in size; note: potency is the fitted concentration of half-maximal effect
# Details: Potency: AChE enzyme activity inhibition; outcome: AChE enzyme activity inhibition; series mostly up to 115 µM
# Summary of the method: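 Recombinant human AChE, dispensed at 50 mU/mL, was preincubated with Tox21 10K compounds or DMSO vehicle for 30 min at room temperature. DTNB plus acetylthiocholine was then added, and thiocholine was measured colorimetrically after a further 10 min.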
Compound,Potency,"activity change, negative = inhibition"
C[C@]12CC[C@H]3C(=CCc4cc(O)ccc43)[C@@H]1CCC2=O,inactive,–
C=CCOc1c(Br)cc(Br)cc1Br,inactive,–
CC(C)=CCC/C(C)=C\C#N,inactive,–
NC(=O)c1ccccc1[N+](=O)[O-],inactive,–
CC1(C)C(=O)N(CO)C(=O)N1CO,inactive,–
CC1(C)O[C@@H]2C[C@H]3[C@@H]4CCC5=CC(=O)CC[C@]5(C)[C@@]4(F)[C@@H](O)C[C@]3(C)[C@]2(C(=O)CCl)O1,inactive,–
CCCCCOC(=O)CCCC,inactive,–
CC(C)(C)c1cc(CCC(=O)NN)cc(C(C)(C)C)c1O,inactive,–
CN1CCCC(n2nc(Cc3ccc(Cl)cc3)c3ccccc3c2=O)CC1 (centres undefined),27.5 µM (active),–
CCc1cccc(C)c1N(C(=O)C(=O)O)C(C)COC (centres undefined),inactive,–
C=CCN1CCc2nc(N)sc2CC1,inactive,–
CC(C)CCCCOC(=O)c1ccccc1C(=O)OCCCCC(C)C,inactive,–
CCC(Cl)CCC(Cl)C(Cl)CC(Cl)C(Cl)C(Cl)CCl (centres undefined),inactive,–
Cc1ccccc1S,inactive,–
CCCc1ccc(OC)cc1,inactive,–
CC(C)COC(=O)COc1cc(Cl)c(Cl)cc1Cl,inactive,–
CC(C)(C)c1ccc(N)cc1,inactive,–
FC1(F)C(F)(F)C(F)(F)C2(F)C(F)(F)C(F)(F)C(F)(F)C(F)(F)C2(F)C1(F)F (centres undefined),inactive,–
CCCCOCCOC(=O)c1cccnc1,inactive,–
CCCCN(CCCC)C(C(N)=O)c1ccc(OC)cc1 (centres undefined),inactive,–

Compound,Potency,"activity change, negative = inhibition"
O=C(O)c1c(Cl)cccc1Cl,inactive,–
CCCCCCCCCI,inactive,–
Cc1cc(=O)c2c(O)c3c(O)cc(=O)c4c3c3c(cc(O)c1c23)C(C)(C)C=4O,–,2.31% [at 23.6 µM] (inactive)
CCOC(=O)C(C)Oc1ccc(Oc2nc3ccc(Cl)cc3o2)cc1 (centres undefined),inactive,–
O=C(C(Cl)Cl)N1CCOC12CCCCC2,inactive,–
CC(=O)N[C@@H](CO)C(=O)N[C@@H](CC(=O)O)C(=O)N[C@@H](CCCCN)C(=O)N1CCC[C@H]1C(=O)O (Ac-SDKP-OH),inactive,–
CC(C)SCc1ccco1,inactive,–
CCCCCCCCCCCCOC(C)=O,inactive,–
OCCC(O)CO (centres undefined),inactive,–
CCO[Si](C)(OCC)OCC,inactive,–
CC(=O)CCc1ccc(O)cc1,inactive,–
COc1nc(C)nc(Cl)c1NC1=NCCN1,inactive,–
N#CCCOCCC#N,inactive,–
CN(C)C(=O)Nc1ccc(Oc2ccc(Cl)cc2)cc1,inactive,–
CC(C)=CCCC(C)C=O (centres undefined),inactive,–
CCN(CC)CC(=O)OCC(=O)[C@@]1(O)CC[C@H]2[C@@H]3CCC4=CC(=O)CC[C@]4(C)[C@H]3[C@@H](O)C[C@@]21C,inactive,–
CCCCCCCCCCCCCCN(C)C,–,0.242% [at 23.6 µM] (inactive)
CC(C)(CCl)c1ccccc1,inactive,–
CC(=O)CC(=O)Nc1ccc2[nH]c(=O)[nH]c2c1,inactive,–

# Target: Acetylcholinesterase (Homo sapiens) (UniProt P22303)
# Test: Acetylcholinesterase (AChE) small molecule antagonists: fluorescence cell-based qHTS assay (AID 1347398); note: nearly all actives have a fitted effect of over 50% in size; note: potency is the fitted concentration of half-maximal effect
# Details: SH-SY5Y cells; Potency: AChE activity; outcome: AChE activity; series mostly up to 115 µM
# Summary of the method: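 Human SH-SY5Y cells were plated overnight at 37 C, exposed to compound for 30 min at 37 C, 5% CO2, then given acetylthiocholine plus Thiolite Green for 40 min at room temperature; thiocholine fluorescence (Ex/Em 490/520 nm) reports endogenous AChE activity.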
Compound,Potency,"activity change, negative = inhibition"
C[C@]12CC[C@H]3C(=CCc4cc(O)ccc43)[C@@H]1CCC2=O,inactive,–
C=CCOc1c(Br)cc(Br)cc1Br,inactive,–
CC(C)=CCC/C(C)=C\C#N,inactive,–
NC(=O)c1ccccc1[N+](=O)[O-],inactive,–
CC1(C)C(=O)N(CO)C(=O)N1CO,inactive,–
CC1(C)O[C@@H]2C[C@H]3[C@@H]4CCC5=CC(=O)CC[C@]5(C)[C@@]4(F)[C@@H](O)C[C@]3(C)[C@]2(C(=O)CCl)O1,inactive,–
CCCCCOC(=O)CCCC,inactive,–
CC(C)(C)c1cc(CCC(=O)NN)cc(C(C)(C)C)c1O,inactive,–
CN1CCCC(n2nc(Cc3ccc(Cl)cc3)c3ccccc3c2=O)CC1 (centres undefined),13.8 µM (active),–
CCc1cccc(C)c1N(C(=O)C(=O)O)C(C)COC (centres undefined),inactive,–
C=CCN1CCc2nc(N)sc2CC1,inactive,–
CC(C)CCCCOC(=O)c1ccccc1C(=O)OCCCCC(C)C,inactive,–
CCC(Cl)CCC(Cl)C(Cl)CC(Cl)C(Cl)C(Cl)CCl (centres undefined),inactive,–
Cc1ccccc1S,inactive,–
CCCc1ccc(OC)cc1,inactive,–
CC(C)COC(=O)COc1cc(Cl)c(Cl)cc1Cl,inactive,–
CC(C)(C)c1ccc(N)cc1,inactive,–
FC1(F)C(F)(F)C(F)(F)C2(F)C(F)(F)C(F)(F)C(F)(F)C(F)(F)C2(F)C1(F)F (centres undefined),inactive,–
CCCCOCCOC(=O)c1cccnc1,inactive,–
CCCCN(CCCC)C(C(N)=O)c1ccc(OC)cc1 (centres undefined),inactive,–

Compound,Potency,"activity change, negative = inhibition"
O=C(O)c1c(Cl)cccc1Cl,inactive,–
CCCCCCCCCI,inactive,–
Cc1cc(=O)c2c(O)c3c(O)cc(=O)c4c3c3c(cc(O)c1c23)C(C)(C)C=4O,–,7.09% [at 23.8 µM] (inactive)
CCOC(=O)C(C)Oc1ccc(Oc2nc3ccc(Cl)cc3o2)cc1 (centres undefined),inactive,–
O=C(C(Cl)Cl)N1CCOC12CCCCC2,inactive,–
CC(=O)N[C@@H](CO)C(=O)N[C@@H](CC(=O)O)C(=O)N[C@@H](CCCCN)C(=O)N1CCC[C@H]1C(=O)O (Ac-SDKP-OH),inactive,–
CC(C)SCc1ccco1,inactive,–
CCCCCCCCCCCCOC(C)=O,inactive,–
OCCC(O)CO (centres undefined),inactive,–
CCO[Si](C)(OCC)OCC,inactive,–
CC(=O)CCc1ccc(O)cc1,inactive,–
COc1nc(C)nc(Cl)c1NC1=NCCN1,inactive,–
N#CCCOCCC#N,inactive,–
CN(C)C(=O)Nc1ccc(Oc2ccc(Cl)cc2)cc1,inactive,–
CC(C)=CCCC(C)C=O (centres undefined),inactive,–
CCN(CC)CC(=O)OCC(=O)[C@@]1(O)CC[C@H]2[C@@H]3CCC4=CC(=O)CC[C@]4(C)[C@H]3[C@@H](O)C[C@@]21C,inactive,–
CCCCCCCCCCCCCCN(C)C,–,2.04% [at 23.8 µM] (inactive)
CC(C)(CCl)c1ccccc1,inactive,–
CC(=O)CC(=O)Nc1ccc2[nH]c(=O)[nH]c2c1,inactive,–
